Some structures have more than one record in an assay (separate samples or runs), and their calls can disagree. Active and inactive are the calls of the source. The calls were made as follows: active = hit-call score of the fitted dose curve at least 0.9, where 1 is the maximum; inactive = score below 0.9.
experiment: ATG_GLI_CIS: Attagene CIS-FACTORIAL HepG2 Assay for human Zinc Finger Protein GLI1 (AID 2282945); conditions: HepG2, Attagene cis-factorial reporter mRNA, GLI element; actives raise or lower the signal
Description: ATG_CIS is a cell-based, multiplexed-readout assay that uses HepG2, a human liver cell line, with measurements taken at 24 hours after chemical dosing in a 24-well plate.ATG_GLI_CIS is one of 52 assay component(s) measured or calculated from the ATG_CIS assay. It is designed to make measurements of mRNA induction, a form of inducible reporter, as detected with fluorescence intensity signals by Reverse transcription polymerase chain reaction (RT-PCR) and Capillary electrophoresis technology.Data from the assay component ATG_GLI_CIS was analyzed into 1 assay endpoint. This assay endpoint, ATG_GLI_CIS, was analyzed with bidirectional fitting relative to DMSO as the negative control and baseline of activity. Using a type of inducible reporter, measures of mRNA for gain or loss-of-signal activity can be used to understand the reporter gene at the transcription factor-level as they relate to the gene GLI1. Furthermore, this assay endpoint can be referred to as a primary readout, because this assay has produced multiple assay endpoints where this one serves a reporter gene function. To generalize the intended target to other relatable targets, this assay endpoint is annotated to the dna binding intended target family, where the subfamily is zinc finger.
Human liver HepG2 cells are transiently transfected with multiple reporter transcription units (MRTUs) in 6-well plates using FuGene 6 reagent (Roche; 3 ml FuGene/1 mg DNA). The MRTU constructs are regulated by a cis-regulating element (promoter). […] A major difference between the CIS and TRANS system is that in CIS activities of endogenous TFs are measured, whereas the TRANS assay evaluates changes in activities of exogenous, chimeric NR-Gal4 proteins. […] At the end of 24 hour incubation, total RNA was isolated using TriZol reagent (Invitrogen). The isolated RNA is then reverse-transcribed using oligo(dT) primer and Mo-MLV reverse transcriptase (Invitrogen) with DNAse I (Ambion) treatment for 30 min. The one-tenth of the produced cDNA was amplified by PCR using Taq DNA polymerase (Invitrogen) and two reporter sequence-specific primers. The PCR products were fluorescently labeled by primer extension with 6-arboxyfluorescein (6-FAM) 5'-labeled reporter sequence-specific primer (2 min at 95 C, 20 s at 68 C and 10 min at 72 C) and these products were digested with 5U of HpaI (New England Biolabs) for 2h at 37 C. The fragments were purified using Qiaquick PCR columns (Qiagen), analyzed on an ABI 3130xL genetic analyzer (Applied Biosystems) with peak positions identified by using a set of X-rhodamine (ROX)-labeled MapMarker1000 molecular weight standards (BioVentures). The raw capillary electrophoresis data was processed using Attagraph software (Attagene).

| SMILES | outcome | AC50 |
| --- | --- | --- |
| CC1CN1P(=O)(N1CC1C)N1CC1C (stereo not given) | inactive | – |
| ClC1=C(Cl)[C@]2(Cl)[C@H]3[C@H]([C@H]4C=C[C@H]3C4)[C@@]1(Cl)C2(Cl)Cl | inactive | – |
| CCNc1nc(NC(C)(C)C)nc(SC)n1 | inactive | – |
| O=C(O)C(F)(F)C(F)(F)C(F)(F)C(F)(F)C(F)(F)C(F)(F)C(F)(F)C(F)(F)C(F)(F)C(F)(F)F | inactive | 174 µM (active) |
| CC(C)c1ccc(CO)cc1 | inactive | – |
| CN(C)P(=O)(N(C)C)N(C)C | inactive | – |
| Cc1cc(Cl)ccc1O[C@H](C)C(=O)O | inactive | – |
| Oc1cccc2cccnc12 | inactive | – |
| BrCCBr | inactive | – |
| O=[N+]([O-])c1c(Cl)c(Cl)cc(Cl)c1Cl | inactive | – |
| CC(Br)C(=O)O (stereo not given) | inactive | – |
| COC(=O)c1sccc1S(=O)(=O)NC(=O)Nc1nc(C)nc(OC)n1 | inactive | – |
| O=C(O)Cc1ccccc1 | inactive | – |
| CCC(C)(C)c1ccc(O)c(C(C)(C)CC)c1 | inactive | – |
| Oc1c(I)cc(I)cc1I | – | 149 µM (active) |
| Cn1sc(Cl)cc1=O | inactive | – |
| CC(C)c1cccc(C(C)C)c1O | inactive | – |
| Nc1ccc(-c2ccc(N)c(Cl)c2)cc1Cl | inactive | – |
| C[C@]12CCC(=O)C[C@@H]1CC[C@@H]1[C@@H]2CC[C@]2(C)[C@@H](O)CC[C@@H]12 | inactive | – |
| COC[C@H](C)N(C(=O)CCl)c1c(C)csc1C | inactive | – |

| SMILES | outcome | AC50 |
| --- | --- | --- |
| ClC1=C(Cl)[C@]2(Cl)[C@@H]3[C@@H](Cl)[C@@H](Cl)C[C@@H]3[C@@]1(Cl)C2(Cl)Cl | inactive | – |
| c1cc[c]([Hg][c]2ccccc2)cc1 | inactive | – |
| Nc1cccc2ccccc12 | inactive | – |
| CCCCP(CCCC)CCCC | inactive | – |
| CCOP(=O)(CN(CCO)CCO)OCC | inactive | – |
| C=CC(=O)N(C)C | inactive | – |
| ClCCBr | inactive | – |
| N#CCc1ccc(Cl)cc1 | inactive | – |
| COc1cc(OC)nc(NC(=O)NS(=O)(=O)c2ncccc2C(=O)N(C)C)n1 | inactive | – |
| COc1cc2c(cc1OC)[C@@]13CCN4CC5=CCO[C@H]6CC(=O)N2[C@H]1[C@H]6[C@H]5C[C@H]43 | inactive | – |
| O=C1CCCN1 | inactive | – |
| COc1ccc(OC)c(C=O)c1 | inactive | – |
| C1CCC(NC2CCCCC2)CC1 | inactive | – |
| O=P(O)(O)CN(CP(=O)(O)O)CP(=O)(O)O | inactive | – |
| CCOC(=O)Nc1cccc(OC(=O)Nc2ccccc2)c1 | inactive | – |
| C[C@H]1O[C@@H](O[C@H]2[C@@H](O)C[C@H](O[C@H]3[C@@H](O)C[C@H](O[C@H]4CC[C@@]5(C)[C@H](CC[C@@H]6[C@@H]5CC[C@]5(C)[C@@H](C7=CC(=O)OC7)CC[C@]65O)C4)O[C@@H]3C)O[C@@H]2C)C[C@H](O)[C@@H]1O | inactive | – |
| O=c1[nH]c(=O)[nH]c(=O)[nH]1 | inactive | – |
| CC(C#N)CCC#N (stereo not given) | inactive | – |
| Cc1cc(=O)[nH]o1 | inactive | – |
